# Reference: publication PMC7862700, “An all-to-all approach to the identification of sequence-specific readers for epigenetic DNA modifications on cytosine”
# Tests used:
# Test in all cases: DAPPL (digital affinity profiling via proximity ligation, sequencing); 10 mM Tris-HCl pH 7.5, 50 mM NaCl, 1 mM DTT, 4% glycerol, room temperature, 30 min; GST-TFs on glutathione beads, 16-mer random dsDNA library, 0.1% formaldehyde crosslink after washing; high values mean tight binding
# [1] = biological target: T1, FEV (Homo sapiens, UniProt Q99581 1-238); details: protein: recombinant; tags: N-terminal GST; dsDNA, one strand shown
# T1 sequence: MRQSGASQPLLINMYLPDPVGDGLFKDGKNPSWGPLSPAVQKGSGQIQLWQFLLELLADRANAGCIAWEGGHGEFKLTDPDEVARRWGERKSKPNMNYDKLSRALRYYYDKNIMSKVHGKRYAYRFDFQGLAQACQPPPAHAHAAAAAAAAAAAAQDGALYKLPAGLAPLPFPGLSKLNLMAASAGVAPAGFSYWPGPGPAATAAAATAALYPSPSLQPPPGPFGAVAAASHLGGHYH
# Summary of the method: (§1)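 GST fusions of human transcription factors were expressed in yeast and captured with glutathione beads. Once given DNA barcodes and pooled alongside a tag-only sample, they were incubated for 30 min at room temperature with 200 nmole of a random double-stranded 16-mer DNA library in Tris/NaCl/DTT/glycerol buffer, then washed, crosslinked (0.1% formaldehyde), proximity-ligated, PCR-amplified and sequenced on an Illumina NextSeq500. The binding signal of each hexamer is its read frequency for a factor divided by its frequency for the tag-only sample.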
# [2] = biological target: ETV5 (Homo sapiens, UniProt P41161 1-510); details: protein: recombinant; tags: N-terminal GST; dsDNA, one strand shown
# Summary of the method: as §1
# [3] = biological target: HSF1 (Homo sapiens, UniProt Q00613 1-529); details: protein: recombinant; tags: N-terminal GST; chain copies: 3; dsDNA, one strand shown
# Summary of the method: as §1
# [4] = biological target: T2, SPIC (Homo sapiens, UniProt Q8N5J4 1-248); details: protein: recombinant; tags: N-terminal GST; dsDNA, one strand shown
# T2 sequence: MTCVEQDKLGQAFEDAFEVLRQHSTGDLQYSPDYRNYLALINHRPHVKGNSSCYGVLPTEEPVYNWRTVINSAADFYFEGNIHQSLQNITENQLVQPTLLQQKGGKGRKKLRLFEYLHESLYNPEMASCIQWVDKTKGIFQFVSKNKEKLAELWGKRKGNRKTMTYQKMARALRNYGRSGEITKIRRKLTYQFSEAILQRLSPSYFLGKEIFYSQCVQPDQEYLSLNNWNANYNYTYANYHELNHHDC
# Summary of the method: as §1
# [5] = biological target: ELF4 (Homo sapiens, UniProt Q99607 1-663); details: protein: recombinant; tags: N-terminal GST; dsDNA, one strand shown
# Summary of the method: as §1
# [6] = biological target: T3, ELK4 (Homo sapiens, UniProt P28324-2 1-405); details: protein: recombinant; tags: N-terminal GST; dsDNA, one strand shown
# T3 sequence: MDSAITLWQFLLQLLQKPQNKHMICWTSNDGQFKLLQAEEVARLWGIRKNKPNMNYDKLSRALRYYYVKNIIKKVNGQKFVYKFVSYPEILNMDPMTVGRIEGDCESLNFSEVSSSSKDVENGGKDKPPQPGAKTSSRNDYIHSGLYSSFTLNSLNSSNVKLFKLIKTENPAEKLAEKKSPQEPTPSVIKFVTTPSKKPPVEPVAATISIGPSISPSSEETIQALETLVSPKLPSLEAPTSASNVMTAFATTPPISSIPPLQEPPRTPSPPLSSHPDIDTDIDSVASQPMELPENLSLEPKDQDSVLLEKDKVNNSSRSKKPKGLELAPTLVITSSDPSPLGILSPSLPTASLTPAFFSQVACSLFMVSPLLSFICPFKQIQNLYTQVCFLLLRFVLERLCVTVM
# Summary of the method: as §1
# [7] = biological target: T4, ETV2 (Homo sapiens, UniProt O00321 1-342); details: protein: recombinant; tags: N-terminal GST; dsDNA, one strand shown
# T4 sequence: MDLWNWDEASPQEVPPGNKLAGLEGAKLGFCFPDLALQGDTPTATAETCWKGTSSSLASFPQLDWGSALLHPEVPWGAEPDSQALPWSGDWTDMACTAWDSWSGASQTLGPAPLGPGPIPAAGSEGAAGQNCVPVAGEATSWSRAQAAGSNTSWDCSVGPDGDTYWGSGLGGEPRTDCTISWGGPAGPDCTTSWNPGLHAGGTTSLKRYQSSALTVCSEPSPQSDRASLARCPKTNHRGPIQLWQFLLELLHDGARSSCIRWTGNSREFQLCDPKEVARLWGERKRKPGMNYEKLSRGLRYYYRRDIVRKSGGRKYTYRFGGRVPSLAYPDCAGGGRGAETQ
# Summary of the method: as §1
# [8] = biological target: T5, ELF3 (Homo sapiens, UniProt P78545 1-371); details: protein: recombinant; tags: N-terminal GST; dsDNA, one strand shown
# T5 sequence: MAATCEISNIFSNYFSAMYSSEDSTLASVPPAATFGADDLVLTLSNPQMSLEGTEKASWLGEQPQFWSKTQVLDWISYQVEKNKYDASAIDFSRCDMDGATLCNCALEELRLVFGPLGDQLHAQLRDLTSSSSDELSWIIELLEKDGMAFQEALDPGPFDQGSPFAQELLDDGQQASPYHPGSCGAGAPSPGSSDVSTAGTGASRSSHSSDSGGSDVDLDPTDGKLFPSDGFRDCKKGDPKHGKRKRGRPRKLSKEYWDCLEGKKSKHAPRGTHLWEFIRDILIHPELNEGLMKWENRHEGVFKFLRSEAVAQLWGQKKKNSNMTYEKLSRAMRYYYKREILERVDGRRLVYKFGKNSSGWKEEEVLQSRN
# Summary of the method: as §1
# [9] = biological target: CRX (Homo sapiens, UniProt O43186 1-299); details: protein: recombinant; tags: N-terminal GST; dsDNA, one strand shown
# Summary of the method: as §1
# [10] = biological target: ETV1 (Homo sapiens, UniProt P50549 1-477); details: protein: recombinant; tags: N-terminal GST; dsDNA, one strand shown
# Summary of the method: as §1
# Sequence of ELF4 (Q99607 whole entry): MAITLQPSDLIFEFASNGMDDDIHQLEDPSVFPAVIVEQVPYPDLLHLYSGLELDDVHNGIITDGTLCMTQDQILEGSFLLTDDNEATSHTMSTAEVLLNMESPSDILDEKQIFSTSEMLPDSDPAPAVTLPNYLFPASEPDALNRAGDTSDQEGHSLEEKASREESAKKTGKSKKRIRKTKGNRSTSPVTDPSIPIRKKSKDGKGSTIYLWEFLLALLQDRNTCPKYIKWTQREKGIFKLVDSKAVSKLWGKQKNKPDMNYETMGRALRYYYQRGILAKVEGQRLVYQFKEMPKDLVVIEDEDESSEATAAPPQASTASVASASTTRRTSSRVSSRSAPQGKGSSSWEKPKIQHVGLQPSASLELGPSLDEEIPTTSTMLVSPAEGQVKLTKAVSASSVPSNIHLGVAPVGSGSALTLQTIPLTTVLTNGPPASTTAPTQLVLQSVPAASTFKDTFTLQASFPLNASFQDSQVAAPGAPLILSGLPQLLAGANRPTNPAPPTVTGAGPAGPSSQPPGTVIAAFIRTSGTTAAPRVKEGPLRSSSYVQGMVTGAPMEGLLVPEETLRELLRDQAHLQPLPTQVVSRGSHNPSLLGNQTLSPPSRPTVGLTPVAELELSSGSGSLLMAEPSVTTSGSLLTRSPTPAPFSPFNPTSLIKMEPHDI
# Sequence of CRX (O43186 whole entry): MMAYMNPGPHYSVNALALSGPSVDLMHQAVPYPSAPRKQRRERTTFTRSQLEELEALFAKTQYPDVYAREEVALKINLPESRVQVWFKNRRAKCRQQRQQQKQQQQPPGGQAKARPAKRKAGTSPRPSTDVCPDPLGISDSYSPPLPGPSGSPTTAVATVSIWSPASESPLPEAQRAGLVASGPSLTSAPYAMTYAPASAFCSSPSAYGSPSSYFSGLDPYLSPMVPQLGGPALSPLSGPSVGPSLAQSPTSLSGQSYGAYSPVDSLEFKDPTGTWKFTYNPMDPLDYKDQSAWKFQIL
# Sequence of ETV1 (P50549 whole entry): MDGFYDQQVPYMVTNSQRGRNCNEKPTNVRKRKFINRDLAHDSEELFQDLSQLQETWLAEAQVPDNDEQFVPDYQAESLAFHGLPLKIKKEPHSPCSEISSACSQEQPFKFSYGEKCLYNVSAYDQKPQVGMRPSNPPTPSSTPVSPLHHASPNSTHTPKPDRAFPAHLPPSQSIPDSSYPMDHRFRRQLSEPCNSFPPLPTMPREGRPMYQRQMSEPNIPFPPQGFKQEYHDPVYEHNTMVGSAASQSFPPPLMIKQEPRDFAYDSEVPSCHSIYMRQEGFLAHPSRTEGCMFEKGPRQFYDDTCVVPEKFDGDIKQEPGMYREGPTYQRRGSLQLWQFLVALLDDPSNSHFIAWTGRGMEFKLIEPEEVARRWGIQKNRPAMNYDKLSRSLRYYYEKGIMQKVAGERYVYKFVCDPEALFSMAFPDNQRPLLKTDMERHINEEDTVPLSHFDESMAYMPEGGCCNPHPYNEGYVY
# Sequence of ETV5 (P41161 whole entry): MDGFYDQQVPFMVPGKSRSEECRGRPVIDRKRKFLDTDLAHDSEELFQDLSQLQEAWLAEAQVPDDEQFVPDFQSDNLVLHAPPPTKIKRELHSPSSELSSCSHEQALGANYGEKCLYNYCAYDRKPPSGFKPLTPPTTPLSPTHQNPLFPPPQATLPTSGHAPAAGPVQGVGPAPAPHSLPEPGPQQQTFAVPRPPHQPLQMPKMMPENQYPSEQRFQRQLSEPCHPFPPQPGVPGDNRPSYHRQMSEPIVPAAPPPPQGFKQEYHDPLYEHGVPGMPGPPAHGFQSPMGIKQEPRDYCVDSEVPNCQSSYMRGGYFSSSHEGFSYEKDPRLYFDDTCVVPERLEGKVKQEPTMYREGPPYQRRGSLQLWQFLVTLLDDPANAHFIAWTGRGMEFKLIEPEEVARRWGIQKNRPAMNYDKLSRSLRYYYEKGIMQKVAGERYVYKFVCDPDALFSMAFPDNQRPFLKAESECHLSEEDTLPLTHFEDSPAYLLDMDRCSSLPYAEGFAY
# Sequence of HSF1 (Q00613 whole entry): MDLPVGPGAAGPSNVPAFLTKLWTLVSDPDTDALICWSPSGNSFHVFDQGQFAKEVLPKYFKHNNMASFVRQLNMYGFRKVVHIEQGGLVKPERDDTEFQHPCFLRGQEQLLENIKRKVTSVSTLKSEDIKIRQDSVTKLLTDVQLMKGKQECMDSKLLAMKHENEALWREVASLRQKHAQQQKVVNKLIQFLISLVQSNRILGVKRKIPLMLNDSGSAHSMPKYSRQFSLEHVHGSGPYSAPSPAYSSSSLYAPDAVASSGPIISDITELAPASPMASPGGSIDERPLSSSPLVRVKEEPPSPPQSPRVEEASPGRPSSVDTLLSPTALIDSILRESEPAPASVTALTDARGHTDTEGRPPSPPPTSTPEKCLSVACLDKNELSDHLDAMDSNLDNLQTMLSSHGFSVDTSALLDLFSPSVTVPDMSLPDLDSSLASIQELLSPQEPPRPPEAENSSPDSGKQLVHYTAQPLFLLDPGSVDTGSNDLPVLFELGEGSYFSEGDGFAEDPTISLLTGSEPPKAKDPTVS
sequence,measurement,setting,value
TACGCG,binding signal,[1],"1.11 fold enrichment (6-mer frequency, TF over GST control)"
same,binding signal,[2],"1.21 fold enrichment (6-mer frequency, TF over GST control)"
same,binding signal,[3],"1.17 fold enrichment (6-mer frequency, TF over GST control)"
same,binding signal,[4],"1.12 fold enrichment (6-mer frequency, TF over GST control)"
same,binding signal,[5],"1.12 fold enrichment (6-mer frequency, TF over GST control)"
same,binding signal,[6],"1.25 fold enrichment (6-mer frequency, TF over GST control)"
same,binding signal,[7],"1.21 fold enrichment (6-mer frequency, TF over GST control)"
same,binding signal,[8],"1.19 fold enrichment (6-mer frequency, TF over GST control)"
same,binding signal,[9],"1.24 fold enrichment (6-mer frequency, TF over GST control)"
same,binding signal,[10],"1.23 fold enrichment (6-mer frequency, TF over GST control)"
